Molecules are shown by their SMILES. Among all 16,000 compounds or so, about 2,600 (16%) were called active. Not shown: some 20% with an inconclusive outcome. The list is a sample of the results. Values without a mark were called inactive. The call rests on the fitted dose curve; in most records, active means well fitted curve in the direction sought with a large enough effect; inconclusive means small, poorly fitted or top-dose-only effect, or effect the other way; inactive means no such curve, though single readings can be large or run the other way.

Consider 63 molecules from PubChem BioAssay AID1851 (National Center for Advancing Translational Sciences (NCATS), 2009).
On the % scale 0 is the no-effect control and ±100 the full control effect.

Chain of Cytochrome P450 2D6 (Homo sapiens) (P10635 whole entry, looked up): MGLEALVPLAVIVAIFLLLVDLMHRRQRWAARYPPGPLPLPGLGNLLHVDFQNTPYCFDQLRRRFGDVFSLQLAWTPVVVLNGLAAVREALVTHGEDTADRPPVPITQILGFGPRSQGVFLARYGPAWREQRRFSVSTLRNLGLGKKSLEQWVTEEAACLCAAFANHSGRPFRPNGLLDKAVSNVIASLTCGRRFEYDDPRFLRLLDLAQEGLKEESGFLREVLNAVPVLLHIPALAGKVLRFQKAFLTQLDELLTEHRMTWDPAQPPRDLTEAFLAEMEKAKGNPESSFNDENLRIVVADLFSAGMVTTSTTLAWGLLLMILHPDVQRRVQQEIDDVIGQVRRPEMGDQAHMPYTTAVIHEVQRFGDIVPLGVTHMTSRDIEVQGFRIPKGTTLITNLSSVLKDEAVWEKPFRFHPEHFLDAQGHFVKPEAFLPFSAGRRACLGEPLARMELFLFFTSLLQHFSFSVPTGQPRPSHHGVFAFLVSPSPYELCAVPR

The experiment addresses Cytochrome P450 2D6 (Homo sapiens) (UniProt P10635). Description: Cytochrome panel assay with activity outcomes. The following applies: recombinant CYP, pro-luciferin dealkylation, luminescence, p450-cyp2d6; series mostly up to 57.1 µM.
As usually defined, the AC50 is the midpoint of the concentration-response curve, whichever way the signal moves. In the case of `Fc1ccc(-c2cn3cc(C(F)(F)F)cc(Cl)c3n2)cc1`, the AC50 entry is “inactive”.
For the molecule `CN1CCC[C@@H](CC2c3ccccc3Sc3ccccc32)C1`, the AC50 was 0.316 µM (active).
`CC(C)NC(=O)N1CCN(c2ccncc2S(=O)(=O)N2CCOCC2)CC1`: the AC50 entry was “inactive”.
Take `COc1cccc2c1C(=O)c1c(O)c3c(c(O)c1C2=O)C[C@](O)(C(=O)CO)C[C@H]3O[C@@H]1C[C@H](N)[C@H](O)[C@H](C)O1`: the activity, negative = inhibition was -14.4% [at 25.6 µM].
With `COCCn1c(=O)c(-c2cc(F)cc(F)c2)nc2cnc(Oc3cccc(Cl)c3)nc21`, the AC50 result is “inactive”.
As to `COC(=O)c1cc(NC(=O)/C=C/c2ccc3c(c2)OCO3)cc(C(=O)OC)c1`, the AC50 result is “inactive”.
Regarding `O=C(NC1CCCCC1)c1ccc(COCC(F)(F)F)o1`, the AC50 entry is “inactive”.
Regarding `CC1(C)O[C@H]2C[C@@H]3[C@H]4CCC5=CC(=O)CC[C@@]5(C)[C@]4(F)[C@@H](O)C[C@@]3(C)[C@@]2(C(=O)CCl)O1`, the AC50 entry is “inactive”.
In the case of `COc1cccc(-c2nccc(-n3ccnc3)n2)c1`, the concentration at half-maximal activity (AC50) was 7.94 µM (active).
Same read-out and setting: in the case of `COc1ccc(C(=O)N2CCC[C@@]3(CCN(Cc4cc(C(F)(F)F)cc(C(F)(F)F)c4)C3)C2)cc1` it was “inactive”; in that of `Cn1cccc1CC(=O)N/N=C\c1cccs1`, “inactive”; in that of `CC1(C)Cc2ccccc2C(N/N=C/c2cccc(F)c2)=N1`, 11.2 µM (active).
Same read-out and setting: in the case of `COc1cc2c(cc1OC)C(C(=O)Nc1ccc3c(c1)OCCO3)C(c1cccnc1)N(C)C2=O` (stereo not drawn) it was “inactive”.
For `C[C@@H]1c2cccc(O)c2C(O)=C2C(=O)[C@@]3(O)C(O)=C(C(N)=O)C(=O)[C@@H](N(C)C)[C@@H]3[C@@H](O)[C@@H]21`, the AC50 entry is “inactive”.
In the case of `COc1ccccc1/C=C/C(=O)c1c2c(c(C)[nH]c1=O)CCCC2`, the AC50 entry was “inactive”.
In the case of `O=C(NCCCN1CCCC1=O)c1ccc(CNS(=O)(=O)c2ccc(F)cc2)cc1`, the AC50 entry was “inactive”.
Take `Clc1ccc(Nc2ncn[nH]2)cc1`: the AC50 result is “inactive”.
As for `O=C(NCCCN1CCOCC1)c1cc2c(s1)CSC2`, the AC50 was 1.26 µM (active).
On to `COc1ncc2nc(-c3cc(F)cc(F)c3)c(=O)n(C3CC3)c2n1`, for which the AC50 result was “inactive”.
Regarding `COc1ccc(N2C(=O)CCC(C(=O)O)C2c2ccc(F)cc2)cc1` (stereo not drawn), the AC50 result is “inactive”.
`Cn1c(/C(C#N)=C(\O)c2ccc(S(=O)(=O)N3CCCCC3)cc2)nc2ccccc21`: the AC50 entry was “inactive”.
On to `COc1ccccc1CNc1nc(-c2ccccc2CN(C)C)nc2ccccc12`, for which the AC50 is 10 µM (active).
As to `COc1ccccc1CNC(=O)C/C(C)=N/NC(=O)Cc1ccccc1`, the AC50 result was “inactive”.
Turning to `COc1ccc2cc3cc(C(=O)NCCCN4CCOCC4)oc3nc2c1`, the AC50 result was “inactive”.
Take `C=CCNC(=O)/C(=C\c1ccc2c(c1)OCO2)NC(=O)c1ccc(Br)cc1`: the AC50 is 25.1 µM (active).
For the molecule `COC(=O)N1CCC2(CC1)CCN(c1ccncc1)CC2`, the AC50 result is “inactive”.
On to `CC(=O)N1CCC2(CC1)CN(Cc1ccccc1)C2`, for which the AC50 entry is “inactive”.
Regarding `CCOC(=O)N1CCC(NC(=O)CS(=O)(=O)Cc2nc(-c3cccc(OC)c3)oc2C)CC1`, the AC50 entry is “inactive”.
For `Cn1cc(-c2nc3cncnc3n(C3CC3)c2=O)c2ccccc21`, the AC50 result is “inactive”.
On to `CCN(CC)C(=O)Cn1cnc([N+](=O)[O-])n1`, for which the AC50 entry is “inactive”.
For `Cc1[nH]n(-c2ccc(S(=O)(=O)O)cc2)c(=O)c1N=Nc1ccccc1`, the activity, negative = inhibition was 16.9% [at 11.4 µM].
`Cc1ccccc1-c1nc(N(C)C)c2ccccc2n1`: the AC50 was 12.6 µM (active).
Take `CCOC(=O)c1[nH]c2ccc(Cl)cc2c1-c1ccccc1`: the AC50 entry was “inactive”.
For the molecule `Cn1c(O)c(C(C#N)=C2N=c3ccccc3=N2)c2ccccc21`, the AC50 is 7.08 µM (active).
On the same count and under the same terms, in the case of `C=CCn1c(=O)c(C(=O)NCCN(CC)CC)c(O)c2ccccc21` it was 4.47 µM (active); in that of `CN(C)c1ccc(-c2nc(NCc3cccnc3)c3ccccc3n2)cc1`, 7.94 µM (active).
The same measure, in the same setting: for `CCOc1ccc(C(Nc2ccc(C)cc2)P2(=O)OCC(C)(C)CO2)cc1` (stereo not drawn) the value was “inactive”.
With `O=C(NCc1n[nH]c(=S)n1-c1cccc(Cl)c1)c1ccc(S(=O)(=O)N2CCCC2)cc1`, the AC50 result was “inactive”.
Consider `COc1ccc(C(=O)NN)cc1COc1ccc(Br)cc1`, for which the AC50 was 12.6 µM (active).
Consider `CCOC(=O)c1cc2c(ccn2C)n1CC(=O)N1CCCC(C)C1` (stereo not drawn), for which the AC50 entry is “inactive”.
`CCOc1cccc(/C(O)=C2/C(=O)C(=O)N(Cc3ccco3)C2c2ccncc2)c1` (stereo not drawn): the AC50 entry is “inactive”.
In the case of `CC(C)(C)N(NC(=O)c1ccccc1)C(=O)c1cccc(C(=O)N(NC(=O)c2ccccc2)C(C)(C)C)c1`, the AC50 entry was “inactive”.
For `Cc1cc(C)c(NC(=O)C[C@H](CC(=O)O)c2cccc3ccccc23)c(C(=O)N2CCC3(CCCC3)CC2)c1`, the AC50 result was “inactive”.
Regarding `Cc1nc2cnc(N3CCN(C)CC3)nc2n(Cc2ccc(F)cc2)c1=O`, the AC50 entry is “inactive”.
Regarding `CC(=O)Oc1ccccc1C(=O)Oc1ccccc1C(=O)O`, the AC50 entry was “inactive”.
For the molecule `CC(C)(C)N1C(=O)[C@H]2[C@H]3[C@H](O)[C@H](O)C/C(=N/NC(=O)OCc4ccccc4)[C@@H]3CC[C@@H]2C1=O`, the activity, negative = inhibition was -18.8% [at 11.4 µM].
As to `CC(C)(C)CC(C)(C)c1ccc(OCOCCOCCO)c(Cc2cc(C(C)(C)CC(C)(C)C)cc(Cc3cc(C(C)(C)CC(C)(C)C)ccc3OCOCCOCCO)c2OCOCCOCCO)c1`, the AC50 result was “inactive”.
Consider `COc1ccccc1C(c1nnnn1C(C)(C)C)N1CCN(Cc2ccncc2)CC1` (stereo not drawn), for which the AC50 was 2.82 µM (active).
As to `COC(=O)CC[C@@H](C)[C@H]1CC[C@H]2[C@H]3CC[C@H]4C[C@@H]5CC[C@@]4(C)C3(O5)[C@@H](Br)[C@@H](Br)[C@@]12C`, the activity, negative = inhibition was -11.7% [at 11.4 µM].
On the same count and under the same terms, in the case of `O=C(O)c1ccc(S(=O)(=O)N=Nc2c(O)[nH]c3ccccc23)cc1` it was 17% [at 11.4 µM].
Consider `CCNC(=O)C1CC(=O)OC12CCCCC2` (stereo not drawn), for which the AC50 result is “inactive”.
With `Cc1nc(-c2cccnc2)sc1C(=O)Nc1ccc(Cl)cc1`, the AC50 is 15.8 µM (active).
As for `COc1cc(C)c(Br)cc1S(=O)(=O)NCc1ccccc1`, the AC50 result is “inactive”.
Same read-out and setting: for `Cn1c(SCC(=O)NC2CC2)nnc1-c1cccc(NC(=O)c2ccccc2F)c1` the value was “inactive”.
Same read-out and setting: for `Cc1ccc(C(=O)CSc2nc(C)cc(=O)[nH]2)cc1` the value was “inactive”; for `O=C(c1cnccn1)N1CCC2(CCCN(Cc3nccs3)C2)CC1`, 7.94 µM (active); for `Cc1cc(NC(=O)c2ccc(S(=O)(=O)N(C)C)cc2)n(-c2ccccn2)n1`, “inactive”.
As to `COCC1C2CC[C@H]3C(OCc4ccc(F)cc4C(F)(F)F)OC[C@]4(C)[C@H]3C2=C(CN4C(=O)OC(C)(C)C)[C@H](C)C1COC` (stereo partly drawn), the AC50 entry was “inactive”.
Regarding `O=C(COC(=O)c1cccnc1Cl)c1ccccc1`, the AC50 result is “inactive”.
Take `Cn1c(=O)c(-c2cc(F)cc(F)c2)nc2cncnc21`: the AC50 entry is “inactive”.
Regarding `COCCNC(=O)C1CCN(S(=O)(=O)N2CCC3(CC2)OCCO3)CC1`, the AC50 entry is “inactive”.
Same read-out and setting: for `Cc1ccc(C(=O)Cn2nnc3c(sc4nc5c(c(-c6ccccc6)c43)CCC5)c2=O)cc1` the value was “inactive”.
As for `S=C(NCc1ccccn1)Nc1cccc(Cl)c1`, the AC50 entry was “inactive”.
